Compound activity: PubChem, several laboratories
LANA-H2B inh – blocks KSHV LANA binding to histone H2A/H2B; Q9QR71; cell-free LANA-H2A/H2B peptide, fluorescence polarization; inhibition, % (no concentration beside the values); 0.6% of 320,000 active; in the data active = inhibition mostly above about 10%, no sharp cut-off; inactive = mostly below about 6.7%
Target sequence (Q9QR71 whole entry, looked up): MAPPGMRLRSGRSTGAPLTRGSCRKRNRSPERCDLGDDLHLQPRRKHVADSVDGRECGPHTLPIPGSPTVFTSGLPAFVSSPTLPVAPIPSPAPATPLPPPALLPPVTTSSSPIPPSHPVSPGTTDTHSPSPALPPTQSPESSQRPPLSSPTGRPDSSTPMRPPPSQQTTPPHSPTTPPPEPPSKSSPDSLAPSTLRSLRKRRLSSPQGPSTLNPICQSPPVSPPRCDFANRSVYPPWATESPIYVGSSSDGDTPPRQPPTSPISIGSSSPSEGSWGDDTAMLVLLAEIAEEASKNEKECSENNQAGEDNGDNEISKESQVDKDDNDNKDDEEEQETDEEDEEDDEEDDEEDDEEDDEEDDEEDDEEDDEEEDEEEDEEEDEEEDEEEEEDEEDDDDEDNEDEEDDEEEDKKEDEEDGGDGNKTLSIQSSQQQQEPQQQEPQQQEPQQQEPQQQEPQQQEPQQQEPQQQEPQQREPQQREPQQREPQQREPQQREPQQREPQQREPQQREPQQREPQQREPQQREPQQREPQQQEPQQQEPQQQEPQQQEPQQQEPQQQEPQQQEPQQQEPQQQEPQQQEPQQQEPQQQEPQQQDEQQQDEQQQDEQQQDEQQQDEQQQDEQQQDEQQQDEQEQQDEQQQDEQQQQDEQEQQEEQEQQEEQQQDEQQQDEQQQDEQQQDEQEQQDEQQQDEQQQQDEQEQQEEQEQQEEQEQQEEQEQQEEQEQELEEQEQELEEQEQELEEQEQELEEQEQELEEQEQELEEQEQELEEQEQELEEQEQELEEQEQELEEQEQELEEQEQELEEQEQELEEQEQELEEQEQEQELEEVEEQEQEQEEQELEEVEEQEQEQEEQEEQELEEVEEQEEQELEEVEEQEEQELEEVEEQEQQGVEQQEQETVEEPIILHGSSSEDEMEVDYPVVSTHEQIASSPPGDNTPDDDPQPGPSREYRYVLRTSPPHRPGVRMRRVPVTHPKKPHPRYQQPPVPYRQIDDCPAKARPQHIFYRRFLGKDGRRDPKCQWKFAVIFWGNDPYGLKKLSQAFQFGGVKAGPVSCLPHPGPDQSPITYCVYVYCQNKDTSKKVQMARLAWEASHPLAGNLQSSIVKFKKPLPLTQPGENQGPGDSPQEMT
DAGLB inh – blocks human DAGLB lipase activity | HEK293T DAGLB membrane lysate, EnzChek fluorogenic substrate | Q8NCG7 | 0.059% of 340,000 active | inhibition, % at 5.17 µM | AID 504411; in the data active = inhibition above about 34%;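 also: 0% = enzyme with vehicle and 100% = wells lacking enzyme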
HDAC3 inh – blocks human histone deacetylase 3. O15379. recombinant HDAC3, fluorogenic peptide/trypsin coupled, fluorescence. inhibition, % at 8.3 µM. 0.15% of 320,000 active. AID 2718; in the data active = inhibition above about 26%, passing the limit was not always enough; inconclusive = no clear call, values can overlap the other calls
iPSC survival up – hiPSC single-cell survival enhancement. ATPlite luminescence; 100% = ROCK inhibitor wells, 0% = DMSO. 0.044% of 360,000 active. survival enhancement, % at 20 µM; in the data active = survival enhancement above about 18%;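 also: cells exposed to compounds for 16 hours before the ATP read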
Active calls of the source: *; ? = inconclusive; / = no result shown; + = active, no number. Most compounds without a hit are left out; they make up all but 0.79% or so of the library.

SMILES	LANA-H2B inh	DAGLB inh	HDAC3 inh	iPSC survival up
CCN1CCN(C(CNS(=O)(=O)c2ccc(OC)cc2)c2cccnc2)CC1 (stereo unspecified)	14*	-2	/	7
Cc1ccc(S(=O)(=O)N2C[C@@H](C)[C@]3(C2)[C@H](O)[C@H](OC(=O)NCc2ccccc2F)C[C@H]2C(=O)N(c4ccccc4)C(=O)[C@H]23)cc1	/	-1	/	1
COc1ccc(Cc2nnc(NC(=O)c3ccccc3C)s2)cc1	-6	0	-2	0
CC(C)N(CCNC(=O)c1nn(Cc2ccccc2)c(=O)c2ccccc12)C(C)C	7	0	0	0
CCCCCCNC(=O)C(C#N)c1nc2ccccc2nc1N1CCCC1 (stereo unspecified)	155*	0	0	-2
Cc1cc(C)cc(NC(=O)COC(=O)c2ccc3c(c2)OCCO3)c1	12*	-3	4	-1
CCCCc1c(-c2ccccc2F)ncn1CCc1ccccc1OC	/	/	/	1
CCN(Cc1cnn(C)c1)C(=O)C1CCC(=O)N(CCc2ccc(OC)cc2)C1 (stereo unspecified)	2	-1	-1	0
C[C@@H]1CN([C@H](C)CO)C(=O)CCCn2nncc2CO[C@H]1CN(C)Cc1ccc2c(c1)OCCO2	/	1	/	2
Cn1c(CC(O)c2nc3ccccc3n2C)nc2ccccc21 (stereo unspecified)	/	-3	/	-2
CCOc1cc(S(=O)(=O)NC2CCCCCC2)ccc1F	22*	-6	4	7
O=C(COC(=O)/C=C/c1cccc(Cl)c1)NC1CC1	19*	2	1	0
COc1ccc(NC(=O)CSc2nc3sc(C)cc3c(=O)n2C)c(OC)c1	16*	-1	-1	0
O=C(O)c1ccc(NS(=O)(=O)c2ccc3c(c2)OCCCO3)cc1	2	3	4	0
CCN(CC(=O)NCc1cccs1)C(=O)/C=C/c1cc(OC)c(OC)c(OC)c1	/	0	/	0
CCOc1ccc(N2C(=O)S/C(=C\c3cccn3C)C2=O)cc1	20*	-1	1	-1
CCN(C(=O)c1cn(C)c(=O)c2cc(OC)c(OC)cc12)c1cc(C)ccc1C	2	2	-11	-1
CCOC(=O)C1(Cc2ccccc2C)CCCN(C(=O)CN2CCCCC2=O)C1 (stereo unspecified)	2	0	-3	0
Cc1ccc(S(=O)(=O)N2CCC(C(N)=O)CC2)cc1[N+](=O)[O-]	1	-1	0	0
Cc1ccccc1C(=O)Nc1ccnn1C1CCN(Cc2cnn(C(C)C)c2)CC1	17*	1	-5	0
CS(=O)(=O)Nc1ccc2c3c(cccc13)CC2	-1	0	-5	20*
Cn1c(Cn2c(=O)sc3ccccc32)nnc1SCC(=O)NC1CCCCC1	-1	-2	-6	1
COCCCn1c(Cc2ccccc2)nnc1SCC(=O)N1CCCCC1	79*	-1	3	-1
O=C(N/N=C/c1ccc(Cl)c([N+](=O)[O-])c1)c1ccc2nc[nH]c2c1	-3	-2	-1	0
C=CC[C@H](CC(=O)N(CCO)Cc1ccccc1)C(=O)NC[C@H](OC(=O)[C@@H](CC=C)Cc1ccc(F)cc1)c1ccccc1	0	-5	28*	1
SMILES	LANA-H2B inh	DAGLB inh	HDAC3 inh	iPSC survival up
Cc1ccc(S(=O)(=O)NCC(=O)OCC(=O)Nc2ccc3c(c2)OCCO3)cc1	19*	-6	-3	0
Cc1cc(-c2nnc(CCC(=O)NCCc3ccccc3F)o2)no1	0	-3	1	0
CC(C)(C)c1cc[n+](CC(=O)Nc2cc(C(F)(F)F)ccc2N2CCOCC2)cc1	18	2	1	-1
CSCCC(=O)Nc1cc(S(=O)(=O)N2CCOCC2)ccc1N1CCN(C)CC1	-3	-1	-2	1
COc1ccc(N2C(=O)CSC2c2cccc(F)c2)cc1 (stereo unspecified)	8.4*	0	2	0
COc1ccc(C(=O)NCC(=O)N2CCC(Cc3ccccc3)CC2)cc1OC	/	-1	/	0
COc1ccc(Cl)cc1-c1nc(SCC(=O)NC2CCCC2)n[nH]1	-3	-4	-1	1
CC(C)(C)c1nnc(SCC(=O)Nc2ccc(N3CCCCC3)cc2)n1N	+	1	4	0
COc1ccc(C(=O)N2CCc3ccccc3C2)cc1S(=O)(=O)N1CCCC1	/	-1	/	-2
CC[C@H]1c2[nH]c3ccccc3c2C[C@@H]2C(=O)N(c3ccc(F)cc3)C(=O)N21	-9	0	3	-1
CC(=O)c1ccccc1NC(=O)COC(=O)CCCN1C(=O)c2cccc3cccc(c23)C1=O	-4	-2	0	32*
CCOc1ccc(-c2cn(-c3ccc(OC)cc3)c(SC)n2)cc1	-2	-1	2	1
CC(C)CN(C(=O)COC(=O)CN1C(=O)c2ccccc2C1=O)c1c(N)n(Cc2ccccc2)c(=O)[nH]c1=O	3	2	0	0
COc1ccc(NC(=O)CSc2nc3sc(C)cc3c(=O)n2C)cc1	-2	-1	-3	0
Cc1csc(NC(=O)c2cccc([N+](=O)[O-])c2C(=O)O)n1	-6	0	8	0
CCCCN(C(=O)CC1CCCCC1)c1c(N)n(CC(C)C)c(=O)[nH]c1=O	71*	-1	4	0
O=C(Cn1cc(C(F)(F)F)ccc1=O)Nc1cccc(S(=O)(=O)N2CCOCC2)c1	22*	1	-1	0
Cc1cc(-c2ccccc2)c2c(=O)[nH][nH]c2n1	5	4	-7	0
C=CCC[C@H](Cc1ccc(F)cc1)C(=O)OC[C@H](Cc1c[nH]c2ccccc12)NC(=O)[C@@H](CC=C)CC(=O)NCCO	-3	-1	31*	3
NC(=S)N/N=C/c1cn(CCC(=O)O)nc1-c1cccc(Br)c1	1	2	/	1
COc1cc(N2CCCC2)c(OC)cc1/C=C(/C#N)c1ccc(F)cc1	-69*	-7	-2	0
COc1cc(C(=O)NNC(=O)CCOc2ccccc2)cc(OC)c1OC	17*	0	-5	3
NC(=O)C1CCCN(C(=O)c2ccc(NC(=O)c3cccs3)cc2)C1 (stereo unspecified)	-1	0	2	-1
Cc1ccc(O)c(-c2cc(C(=O)Nc3ccc(S(=O)(=O)Nc4nccc(C)n4)cc3)[nH]n2)c1	78*	5	1	1
C[C@H](NC(=O)c1nc[nH]c1C(=O)N[C@@H](Cc1ccccc1)C(=O)OC(C)(C)C)c1ccccc1	-3	-4	28*	-1
SMILES	LANA-H2B inh	DAGLB inh	HDAC3 inh	iPSC survival up
CCOC(=O)C1CCN(C(=O)c2cc(CN3C(=O)c4ccccc4C3=O)ccc2OCC)CC1	0	1	12	0
CCN1/C(=C2\OC(=S)N(C)C2=O)C=Cc2ccccc21	2	2	3	1
COc1ccc(NC(=O)C2CCC(=O)N2C(=O)OCc2ccccc2)cc1 (stereo unspecified)	11	-2	-3	-1
CCCNC(=O)c1cc(C2CCCCN2C(=O)c2ccc(OC)cc2)on1 (stereo unspecified)	/	/	/	-1
CC(=O)NC(c1ccccc1)c1nc(-c2cccc(C#N)c2)cs1 (stereo unspecified)	/	/	/	-1
O=C(O)c1cc(O)c2c(c1)[C@H]([C@H]1c3cc(C(=O)O)cc(O)c3C(=O)c3c(O[C@@H]4O[C@H](CO)[C@@H](O)[C@H](O)[C@H]4O)cccc31)c1cccc(OC3O[C@H](CO)[C@@H](O)[C@H](O)[C@H]3O)c1C2=O (stereo partly specified)	8	5	5	-4
CCOc1cccc(C(=O)Nc2ccccc2C(=O)N2CCN(C)CC2)c1	-2	0	1	0
